Test results reported in PubChem BioAssay (NCATS).
Inconclusive results are not listed. Entries that show only a call come without a potency. The source made the active and inactive calls. Unless noted, calls follow the shape of the full dose curve.

Test system: not listed separately
Test: qHTS for Inhibitors of Plasmodium falciparum (HB3) proliferation (AID 504318; active = well fitted inhibition curve with a large enough effect; also: nearly all actives have a fitted effect of over 60% in size)
Settings: P. falciparum HB3 in erythrocytes, SYBR Green DNA, 72 h; series mostly up to 7.21 µM
How it was run: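 Parasite growth measured as SYBR Green DNA fluorescence (ex 485, em 535 nm) after overnight lysis following 72 h culture at 37 °C, 0.3% parasitemia, 2.5% hematocrit. Values normalized against DMSO and 0.29 uM artemisinin controls, with plate-stack correction.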
Potency is read from the fitted curve at half-maximal effect.

Compound	Potency
CCCCc1cc2c(cn1)=C(OC(=O)c1cccs1)C(C)(OC(=O)CC)C(=O)C=2 (stereo not drawn)	1.9 µM (active)
COC(=O)C1=C(C)N(Cc2ccccc2)C(=NCc2cc(OC)c(OC)c(OC)c2)NC1CCc1ccccc1 (stereo not drawn)	2.94 µM (active)
CCCCc1cc2c(cn1)C(=O)C(C)(OC(C)=O)C(=O)C2 (stereo not drawn)	inactive
CCCCC1=CC2=C(c3ccco3)C(=O)C(C)(OC(=O)c3ccc(OC)cc3)C(=O)C2=CN1CCN1CCOCC1 (stereo not drawn)	inactive
CCCC[C@]12Cc3cc(C#N)ccc3[C@H](O1)c1c(c3cc(F)ccc3oc1=O)O2	inactive
O=C1Nc2cccc(Br)c2[C@@]12O[C@H](COc1ccccc1)CC1=CCCC12 (stereo partly drawn)	inactive
CC1(OC(=O)C2CCCC2)C(=O)C=C2C=C(c3ccsc3)N(c3cccc(C#N)c3)C=C2C1=O (stereo not drawn)	inactive
CCOC(=O)CCN1C(=O)[C@@H]2[C@H]3[C@H](O)[C@H](O)CC(=NO[C@@H]4O[C@H](COC(C)=O)[C@@H](OC(C)=O)[C@H](OC(C)=O)[C@@H]4OC(C)=O)[C@H]3CC[C@H]2C1=O	inactive

Target: Atrial natriuretic peptide receptor 1 (Homo sapiens) (UniProt P16066)
Test: Natriuretic polypeptide receptor (hNpr1) antagonism - Pilot CMLD screen (AID 1347052);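 also: cGMP level read as GloSensor luciferase luminescence after agonist stimulation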
Settings: HEK293 hNpr1 GloSensor cGMP luminescence, ANP-stimulated; series mostly up to 9.22 µM

Sequence of Atrial natriuretic peptide receptor 1 (Homo sapiens) (P16066 whole entry, looked up): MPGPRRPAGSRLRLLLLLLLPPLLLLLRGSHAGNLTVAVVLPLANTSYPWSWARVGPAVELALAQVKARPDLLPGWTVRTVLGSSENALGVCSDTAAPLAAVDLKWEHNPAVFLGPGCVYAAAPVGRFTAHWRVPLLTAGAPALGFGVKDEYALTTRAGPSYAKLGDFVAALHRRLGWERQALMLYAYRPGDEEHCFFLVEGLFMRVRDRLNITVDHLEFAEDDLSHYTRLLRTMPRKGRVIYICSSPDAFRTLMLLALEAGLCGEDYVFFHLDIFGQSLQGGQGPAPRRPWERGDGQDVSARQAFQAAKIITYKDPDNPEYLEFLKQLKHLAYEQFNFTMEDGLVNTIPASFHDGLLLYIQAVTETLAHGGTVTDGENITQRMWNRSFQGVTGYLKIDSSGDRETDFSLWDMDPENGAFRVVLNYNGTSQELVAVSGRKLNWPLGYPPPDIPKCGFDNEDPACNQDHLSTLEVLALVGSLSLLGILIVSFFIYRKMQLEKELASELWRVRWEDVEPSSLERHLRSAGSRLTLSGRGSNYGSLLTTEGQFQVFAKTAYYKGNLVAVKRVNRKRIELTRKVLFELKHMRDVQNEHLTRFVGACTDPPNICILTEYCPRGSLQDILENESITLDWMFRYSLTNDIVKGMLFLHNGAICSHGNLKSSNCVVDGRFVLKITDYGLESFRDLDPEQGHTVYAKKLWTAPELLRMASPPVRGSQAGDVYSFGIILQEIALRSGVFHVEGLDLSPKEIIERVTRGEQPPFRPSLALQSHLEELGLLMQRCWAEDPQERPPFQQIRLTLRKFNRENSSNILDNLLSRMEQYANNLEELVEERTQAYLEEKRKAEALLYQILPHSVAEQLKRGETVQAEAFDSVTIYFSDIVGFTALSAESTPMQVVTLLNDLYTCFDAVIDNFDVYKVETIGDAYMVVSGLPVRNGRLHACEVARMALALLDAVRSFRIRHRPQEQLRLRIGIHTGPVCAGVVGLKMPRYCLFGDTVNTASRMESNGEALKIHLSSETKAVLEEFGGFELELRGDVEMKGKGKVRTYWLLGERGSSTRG

Compound	Potency
CCCCc1cc2c(cn1)=C(OC(=O)c1cccs1)C(C)(OC(=O)CC)C(=O)C=2 (stereo not drawn)	inactive
COC(=O)C1=C(C(=O)OC)[C@@H]2N(C)c3ccccc3[C@@]23C[C@@H](CO)N(C(=O)NC2CCCCC2)C3=N1	inactive
COc1cccc([C@@H]2Oc3ccc(OC)cc3C(=O)[C@@H]2OC(=O)N[C@H]2CCCc3ccccc32)c1	inactive
COC(=O)N[C@H](C(C(=O)OC)=C(C)NCc1ccccc1)c1ccccc1	inactive
COC(=O)C1=C(C)N(Cc2ccccc2)C(=NCc2cc(OC)c(OC)c(OC)c2)NC1CCc1ccccc1 (stereo not drawn)	inactive
CCOC(=O)[C@@]1([C@@H](NC(=O)OC)c2cccc(C)c2)CCCC1=O	inactive
CC1=CC[C@@H](COc2ccccc2)O[C@@]2(C1)C(=O)N(Cc1ccccc1C(F)(F)F)c1ccccc12	inactive
CCCCc1cc2c(cn1)C(=O)C(C)(OC(C)=O)C(=O)C2 (stereo not drawn)	inactive
CCCC[C@]12Cc3ccccc3[C@H](O1)c1c(cc(-c3ccccc3)oc1=O)O2	inactive
COC(=O)C=P(c1ccccc1)(c1ccccc1)c1ccccc1	inactive
COC(=O)N[C@@H](C=Cc1ccccc1)C[N+](=O)[O-]	inactive
CCOC(=O)C1=NO[C@@]2(C=C(Br)C(=O)[C@H]3O[C@H]32)C1	inactive
COc1ccc(OC[C@H]2CN3[C@H](c4ccc(Br)cc4)[C@H](C)CC[C@H]3C(=O)O2)cc1	inactive
CC(C)=CCC12CC3[C@@H](O)C(C(=O)c4ccccc4)(C1=O)C(=O)C(CC=C(C)C)(C2=O)C3(C)C (stereo partly drawn)	inactive
CCCCC1=CC2=C(c3ccco3)C(=O)C(C)(OC(=O)c3ccc(OC)cc3)C(=O)C2=CN1CCN1CCOCC1 (stereo not drawn)	inactive
COc1ccc(-c2nc3c(c4c2C[C@H](c2ccccc2)OC4)CN(C(=O)c2cccnc2)CC3)c(C)c1	inactive
CC(=O)OC[C@H]1O[C@H](CCON=C(C)CCN2CCCc3nc(C)c(C)cc32)C=C[C@H]1OC(C)=O	inactive
CC(C)=CCCC(C)=CCN1C(=O)[C@]2(O[C@H](C)CC3=CCCC32)c2c(Br)cccc21 (stereo partly drawn)	inactive
CCCC[C@]12Cc3cc(C#N)ccc3[C@H](O1)c1c(c3cc(F)ccc3oc1=O)O2	inactive
COC(=O)C1=C(C)N(Cc2ccccc2)C(=NCc2cc(OC)c(OC)c(OC)c2)NC1c1cccc(F)c1 (stereo not drawn)	inactive

Compound	Potency
O=C1Nc2cccc(Br)c2[C@@]12O[C@H](COc1ccccc1)CC1=CCCC12 (stereo partly drawn)	inactive
C=C(C(C)=O)C(O)c1ccco1 (stereo not drawn)	inactive
CC(C)(C)Nc1oc(-c2ccccc2)nc1-c1ccc(C(F)(F)F)cc1	inactive
CCCCC1=CC2=C(c3ccco3)C(=O)C(C)(OC(=O)c3ccc(OC)cc3)C(=O)C2=CN1C1CCCCC1 (stereo not drawn)	inactive
COC(=O)CCCC1=CC2=C(c3ccccc3)C(=O)C(C)(OC(=O)C3CCCC3)C(=O)C2=CN1Cc1ccc(OC)cc1 (stereo not drawn)	inactive
COC(=O)[C@H]1[C@@H](c2ccccc2)NC(=O)N(CCc2cc(OC)c(OC)c(OC)c2)[C@@H]1C	inactive
COCOc1cc(OC)ccc1C(=O)C=Cc1ccc([N+](=O)[O-])cc1	inactive
C[C@@H]1CC[C@H]2C(=O)O[C@@H](COc3ccc(C(C)(C)C)cc3)CN2[C@H]1c1ccc(Br)cc1	inactive
CCN(CC)CCCN=C1NC(c2cccc(F)c2)C(C(=O)OC)=C(C)N1Cc1ccccc1 (stereo not drawn)	inactive
C=CCCCC=C(C)[C@H](OCc1ccc(OC)cc1)[C@H](CCC=C(C)C(N)=O)OC	inactive
COc1cccc([C@@H]2Oc3ccc(Br)cc3C(=O)[C@@H]2OC(=O)N[C@H]2CCCc3ccccc32)c1	inactive
CCCCCCCC1Cc2ccccc2C(C(C(=O)OC)C(=O)OC)N1C(=O)OC (stereo not drawn)	inactive
CC1(OC(=O)C2CCCC2)C(=O)C=C2C=C(c3ccsc3)N(c3cccc(C#N)c3)C=C2C1=O (stereo not drawn)	2.66 µM (active)
COc1cccc2c1[C@H](C=Cc1ccccc1)[C@@H]([C@H](O)CO)OC2	inactive
COC(=O)C1=C(C(=O)OC)[C@@H]2N(C)c3ccccc3[C@@]23CCC(=O)N(CC(C)C)C3=N1	inactive
C=CCOC(=O)C(C(C)=O)[C@@H](NC(=O)OC)c1ccc2ccccc2c1 (stereo partly drawn)	inactive
COc1ccc(-c2nc(-c3ccccc3)c(NC(C)C)o2)cc1	inactive
CC(CCN1CCCc2nc(C)c(C)cc21)=NOC[C@@H](C)[C@H](OCc1ccccc1)C(C)C	inactive
CCOC(=O)CCN1C(=O)[C@@H]2[C@H]3[C@H](O)[C@H](O)CC(=NO[C@@H]4O[C@H](COC(C)=O)[C@@H](OC(C)=O)[C@H](OC(C)=O)[C@@H]4OC(C)=O)[C@H]3CC[C@H]2C1=O	inactive
Cc1ccc(C(=O)OC[C@H]2O[C@H](Cl)C[C@H]2OC(=O)c2ccc(C)cc2)cc1	inactive
